Reference: PubChem BioAssay (NCI)
The panel holds about 83,000 compounds, 20% with a hit somewhere; the sample as a whole holds those more often.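 Single-dose data. Exposure time 48 hours. Values below 10 considered active.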 Calls of active or inactive are those of the source.

The molecules below were run on HL-60(TB) leukemia (assay: NCI-60 one-dose screen, 48 h (100 = growth as untreated, 0 = no growth, -100 = all killed)). Conditions: 10 µM unless noted.

| SMILES | growth |
| --- | --- |
| O=c1c2c3c(sc2n2c(-c4cn(-c5ccccc5)nc4-c4ccc(Cl)cc4)nnc2n1Cc1ccccc1)CCCC3 | 102% (inactive) |
| N#Cc1c(N)n(CCNC(=O)c2ccccc2)c2nc3ccccc3nc12 | 34.5% (inactive) |
| CN(C)CCSC1=Nc2ccc(Cl)cc2C(c2ccccc2Cl)N(C)C1 (centres undefined) | 35.1% (inactive) |
| O=C1C(=O)c2cc([N+](=O)[O-])ccc2-c2ccccc21 | -30% (active) |
| COc1ccc(C(C)=O)c(OC)c1 | 115% (inactive) |
| O=C(CNc1nc2ccccc2s1)Nc1ccc(-c2nc3ccccc3s2)cc1 | 99.1% (inactive) |
| CC1=C/C(=N\N=C2/C=C(C)CC(C)(C)C2)CC(C)(C)C1 | 84.1% (inactive) |
| COc1ccc(-c2nnc(COc3ccc(Cl)cc3Cl)o2)cc1OC | 89.3% (inactive) |
| Cc1ccc(-c2nc3nc(-c4ccccc4)nc(N4CCN(S(=O)(=O)c5ccccc5)CC4)c3o2)cc1 | 107% (inactive) |
| CCN(CC)c1ccc2c(c1)OS(=O)(=O)N=C2 | 101% (inactive) |
| O=P(O)(O)OCC1OC(n2cnc3c(NCc4ccco4)ncnc32)C(O)C1O (centres undefined) | -6.93% (active) |
| c1cc2ccc3cc2cc1CNCCOCCNCc1ccc2ccc(cc2c1)CNCCOCCNC3 | 15.9% (inactive) |
| COc1cc2nccc(Oc3ccc(NC(=O)Nc4cc(C)on4)c(Cl)c3)c2cc1OC | 9.48% (active) |
| CC[C@H](C)[C@H]1NC(=O)[C@@H](N[C@](C)(O)[C@@H](N)CC(C)C)[C@@H](C)OC(=O)[C@H](Cc2ccc(OC)cc2)N(C)C(=O)[C@@H]2CCCN2C(=O)[C@H](CC(C)C)NC(=O)[C@@H](C)C(=O)[C@H](C(C)C)OC(=O)C[C@@H]1O | -27.7% (active) |
